The values below come from PubChem BioAssay.

Calls of active or inactive are those of the source.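 The calls were made as follows, unless noted: active = inhibition of the reporter signal at or above 50%; inactive = inhibition below 50%.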

The nature of assay [1]: inhibitors of TNFa-induced NFkB p65 translocation, primary screen, imaging, HUVEC, MLSMR starter and 10KST1 sets (AID 438;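 active = inhibition above 20% together with a positive visual image hit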;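 also: compound added about 3h40 before a 20 min TNFalpha stimulation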;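 as to inhibition: signal is the nuclear over cytoplasmic p65 intensity ratio per well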). To be noted: HUVEC TNFa-induced p65 nuclear translocation; cell count: measured here: nuclei count (cytotoxicity indicator), at 2.08 µM; inhibition: at 2 µM, stronger effect = higher value, 0% TNFa-plus-vehicle, 100% no-TNFa wells.
Assay [2] in a line: inhibitors of mutant huntingtin aggregation, primary screen, imaging, exon1htt(103Q)mCFP cells, high-content imaging (AID 483;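 active = visual image review flags a hit and inhibition of aggregation exceeds 20%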;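 also: compound exposure lasted 3 days before fixation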;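 as to nuclei count: percent of the per-plate median nuclei count of sample wells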). Particulars: exon1htt(103Q)mCFP cell line, aggregate imaging, at 2 µM; inhibition of aggregation: stronger effect = higher value; nuclei count: measured here: cell count, toxicity.
Assay [3] in a line: inhibitors of E-selectin induction by TNFa, primary screen, imaging, HUVEC, immunofluorescence, MLSMR starter and 10KST1 sets (AID 487;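 active = visually confirmed hit in the image check and inhibition above 20%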;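 as to inhibition: signal is fraction of cell area covered by stained E-selectin grains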;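 as to nuclei count: 100% = median nuclei count of all wells on the same plate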). Particulars: HUVEC TNFalpha-induced E-selectin immunofluorescence imaging, at 2 µM; inhibition: stronger effect = higher value; nuclei count: measured here: cell number, toxicity.
For assay [4], the target named is Voltage-gated potassium channel subunit beta-2 (Rattus norvegicus) (UniProt P62483). Briefly: KvBeta enzyme negative modulators, primary screen, biochemical, NADPH fluorescence (AID 622;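 active = fluorescence slope higher than the sample average by over 3 SD, cut at about -0.22 in these data, passing the limit was not always enough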;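 also: slope of raw intensity against log time taken from 70 to 1610 s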). Particulars: recombinant KvBeta, 4-cyanobenzaldehyde reduction, at 10 µM, stronger effect = higher value.
Sequence of Voltage-gated potassium channel subunit beta-2 (Rattus norvegicus) (P62483 whole entry, looked up): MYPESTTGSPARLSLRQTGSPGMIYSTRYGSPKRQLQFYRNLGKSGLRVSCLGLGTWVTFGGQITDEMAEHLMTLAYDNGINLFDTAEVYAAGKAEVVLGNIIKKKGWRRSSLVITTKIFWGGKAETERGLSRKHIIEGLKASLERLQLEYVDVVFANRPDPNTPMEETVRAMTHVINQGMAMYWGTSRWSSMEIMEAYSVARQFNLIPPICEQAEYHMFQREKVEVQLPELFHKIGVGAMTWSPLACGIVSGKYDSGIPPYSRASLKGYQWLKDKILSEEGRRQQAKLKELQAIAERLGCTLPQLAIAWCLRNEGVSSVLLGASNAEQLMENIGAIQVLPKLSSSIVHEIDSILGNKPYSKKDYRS
The target is the same in assay [5]. The assay can be described thus: KvBeta positive modulators, primary screen, biochemical, NADPH fluorescence (AID 623;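 active = NADPH fluorescence slope more negative than the mean of all samples by about 3 SD, 99.7% confidence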;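 also: fluorescence intensity change per second fitted from 20 to 320 s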). To be noted: Recombinant KvBeta, NADPH fluorescence decrease slope, 10 min; at 10 µM; stronger effect = lower value.
The target in assay [6] is Alpha-2C adrenergic receptor (Homo sapiens) (UniProt P18825). Briefly: modulators of alpha2C/GIRK thallium flux, primary screen, cell-based, HEK293 alpha2C/GIRK1/2 (AID 624;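 active = fluorescence slope after compound addition differing from the mean of all screened samples at 99.7% confidence, in either direction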;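 also: slope of fluorescence ratio to pre-addition baseline per second over 15 to 24 s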). Particulars: thallium flux BTC fluorescence, at 10 µM, actives lie on both sides.
Sequence of Alpha-2C adrenergic receptor (Homo sapiens) (P18825 whole entry, looked up): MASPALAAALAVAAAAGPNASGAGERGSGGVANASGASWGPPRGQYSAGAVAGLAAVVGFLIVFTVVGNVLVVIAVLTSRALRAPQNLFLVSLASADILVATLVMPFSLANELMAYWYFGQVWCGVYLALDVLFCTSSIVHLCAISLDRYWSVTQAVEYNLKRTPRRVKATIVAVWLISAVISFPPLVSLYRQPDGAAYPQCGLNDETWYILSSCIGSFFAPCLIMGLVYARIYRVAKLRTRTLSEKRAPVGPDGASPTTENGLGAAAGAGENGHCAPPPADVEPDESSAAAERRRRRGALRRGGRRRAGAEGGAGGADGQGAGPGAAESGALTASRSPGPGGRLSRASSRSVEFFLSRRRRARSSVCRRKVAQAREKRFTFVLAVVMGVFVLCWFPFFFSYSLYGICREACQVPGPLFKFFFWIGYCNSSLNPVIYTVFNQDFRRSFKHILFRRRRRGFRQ
Assay [7] in a line: inhibitors of Sendai virus-induced IRF3 signaling, primary screen, TLR/RLR signaling modifier project, cell-based, Sendai virus stimulus, luciferase, 10K MLSCN set (AID 602276;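 active = inhibition at or above 50% at 10 µM; inactive = inhibition below 50%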;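 also: firefly luciferase from ISG56 promoter only with Renilla not read in this screen; 0% = Sendai virus plus DMSO and 100% = medium plus DMSO without virus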). Particulars: HEK293 RL24 IRF3 luciferase reporter, at 10 µM, stronger effect = higher value. Background: In a reporter assay the amount or activity of a reporter protein is the signal.
Assay [8] can be described thus: inhibitors of poly I:C-induced TLR3 signaling, primary screen, cell-based, poly I:C stimulus, luciferase, 10K MLSCN set (AID 602277). Particulars: HEK293-TLR3 RL24 IRF3 luciferase reporter, at 10 µM, stronger effect = higher value.

The term inhibition denotes the relative decrease from the control value, in per cent.

In the case of `Cc1ccc(OCc2nnc(SCC(=O)Nc3ccc4c(c3)OCO4)n2C)cc1`, the cell count in assay [1] stood at 325. Moreover, the inhibition was -6.5% (inactive) in assay [1], -59.2% (inactive) in assay [3], 17.9% (inactive) in assay [7] and 12.7% (inactive) in assay [8]. In addition, the inhibition of aggregation in assay [2] is 7.6% (inactive). The nuclei count in assay [2] was determined as 77.3%; in assay [3], 103%. For the same compound, in assay [4], the fluorescence slope was -0.409 (inactive). The NADPH fluorescence slope in assay [5] was -5.7e-05 (inactive). Besides, the slope in assay [6] was 0.00504 (inactive).

Turning to `COc1ccc(C(=O)OCC(=O)NCc2ccco2)cc1OC`, the cell count in assay [1] was determined as 573. For the same compound, the inhibition is -18.9% (inactive) in assay [1], -12.3% (inactive) in assay [3], 17.6% (inactive) in assay [7] and 27.6% (inactive) in assay [8]. Further, the inhibition of aggregation in assay [2] was -1.1% (inactive). Besides, the nuclei count turned out to be 107% in assay [2] and 121% in assay [3]. Moreover, the fluorescence slope in assay [4] was -0.467 (inactive). Besides, in assay [5], the NADPH fluorescence slope is -7.7e-05 (inactive). In addition, the slope in assay [6] is 0.00497 (inactive).

In the case of `Cc1ccc(Nc2cc(C)nc3ncnn23)c(Cl)c1`, the cell count in assay [1] is 551. Besides, the inhibition in assay [1] was 7.9% (inactive); in assay [3] it was -65.9% (inactive); in assay [7], 6.25% (inactive); in assay [8] it was 18.4% (inactive). The inhibition of aggregation in assay [2] is -2.9% (inactive). Also, the nuclei count in assay [2] was determined as 69.8%; in assay [3] it was 104%. Further, the fluorescence slope in assay [4] was -0.491 (inactive). In assay [5], the NADPH fluorescence slope was 4.8e-06 (inactive). Further, the slope in assay [6] is 0.00625 (inactive).

For `COc1ccc(C(=O)COC(=O)CCn2nnc(-c3cccs3)n2)cc1`, the cell count in assay [1] is 237. In addition, the inhibition was 2.2% (inactive) in assay [1], 56.4% (inactive) in assay [3], -6.55% (inactive) in assay [7] and -7.1% (inactive) in assay [8]. Also, the inhibition of aggregation in assay [2] is 20% (inactive). For the same compound, the results for the nuclei count in assay [2] and in assay [3] were 78.6% and 73.7%, respectively. For the same compound, in assay [4], the fluorescence slope is -0.426 (inactive). In addition, in assay [5], the NADPH fluorescence slope is 1.6e-05 (inactive). For the same compound, the slope in assay [6] is 0.00571 (inactive).

As for `CCOC(=O)c1c(NC(=O)OC)sc2c1CCC2`, the cell count in assay [1] was determined as 496. In addition, the inhibition in assay [1] was -0.5% (inactive); in assay [3], -35.7% (inactive); in assay [7] it was 7.95% (inactive); in assay [8], 15.6% (inactive). Further, the inhibition of aggregation in assay [2] was 9.3% (inactive). Moreover, the figures for the nuclei count in assay [2] and in assay [3] were 82.8% and 125%, respectively. For the same compound, the fluorescence slope in assay [4] was -0.535 (inactive). For the same compound, the NADPH fluorescence slope in assay [5] was -1.5e-05 (inactive). In addition, the slope in assay [6] was 0.00667 (inactive).

`Nc1scc(-c2ccncc2)c1Cl`: the cell count in assay [1] was found to be 349. The inhibition in assay [1] was -0.2% (inactive); in assay [3], -2.4% (inactive); in assay [7], -19.6% (inactive); in assay [8] it was -65.9% (inactive). The inhibition of aggregation in assay [2] was 23% (inactive). The nuclei count is 94.4% in assay [2] and 107% in assay [3]. In addition, the fluorescence slope in assay [4] was -0.386 (inactive). Besides, the NADPH fluorescence slope in assay [5] was 1.9e-05 (inactive). In addition, in assay [6], the slope is 0.00535 (inactive).

Regarding `CCOC(=O)N1CCN(Cc2ccccc2F)CC1`, in assay [1], the cell count stood at 485. Besides, the inhibition in assay [1] was -3.8% (inactive); in assay [3], -26% (inactive); in assay [7], 12.5% (inactive); in assay [8] it was 13.4% (inactive). The inhibition of aggregation in assay [2] is 15.1% (inactive). Moreover, the nuclei count in assay [2] was 91.4%; in assay [3], 91.5%. The fluorescence slope in assay [4] was -0.581 (inactive). For the same compound, the NADPH fluorescence slope in assay [5] was -2e-05 (inactive). The slope in assay [6] was 0.00418 (inactive).

On to `Cc1ccc(-c2nc3cc(NC(=O)C(C)C)ccc3o2)cc1`, for which, in assay [1], the cell count was found to be 290. The inhibition is -6.7% (inactive) in assay [1], 29.7% (inactive) in assay [3], -10.9% (inactive) in assay [7] and -66.2% (inactive) in assay [8]. Also, the inhibition of aggregation in assay [2] is 14.3% (inactive). Besides, the nuclei count was 98.3% in assay [2] and 87.7% in assay [3]. Besides, the fluorescence slope in assay [4] was -0.319 (inactive). Moreover, the NADPH fluorescence slope in assay [5] is -3e-05 (inactive). In assay [6], the slope is 0.0055 (inactive).

`CCCCc1nc2ccccc2n2cc3c(=O)n(C)c(=O)n(C)c3c12`: in assay [1], the cell count came out at 877. For the same compound, the inhibition in assay [1] was 5.2% (inactive); in assay [3], -48.7% (inactive); in assay [7], 14.3% (inactive); in assay [8], 28.9% (inactive). Besides, the inhibition of aggregation in assay [2] is -29.8% (inactive). For the same compound, the nuclei count in assay [2] stood at 81.2%; in assay [3] it was 104%. Further, the fluorescence slope in assay [4] is -0.524 (inactive). Further, the NADPH fluorescence slope in assay [5] is -1.7e-05 (inactive). Moreover, the slope in assay [6] was 0.00741 (inactive).

Consider `O=C1CCN(C(=O)c2ccccc2)C2CCCCC12` (centres undefined), for which the cell count in assay [1] stood at 511. Besides, the inhibition was -8.7% (inactive) in assay [1], 19.1% (inactive) in assay [3], -7.18% (inactive) in assay [7] and 15.9% (inactive) in assay [8]. In addition, in assay [2], the inhibition of aggregation was 4.4% (inactive). Moreover, the nuclei count in assay [2] was 41.3%; in assay [3], 81.9%. For the same compound, the fluorescence slope in assay [4] is -0.408 (inactive). In addition, the NADPH fluorescence slope in assay [5] was 1.6e-05 (inactive). In assay [6], the slope is 0.00412 (inactive).

For `CCOc1ccc(S(=O)(=O)n2c(C)nc3ccccc32)cc1`, the cell count in assay [1] is 781. The inhibition was -5.8% (inactive) in assay [1], -99.9% (inactive) in assay [3], 49.1% (inactive) in assay [7] and 5.17% (inactive) in assay [8]. For the same compound, in assay [2], the inhibition of aggregation is -0.6% (inactive). For the same compound, the nuclei count in assay [2] came to 101%; in assay [3], 115%. For the same compound, the fluorescence slope in assay [4] was -0.627 (inactive). Moreover, in assay [5], the NADPH fluorescence slope was 9.2e-06 (inactive). For the same compound, the slope in assay [6] is 0.00517 (inactive).

On to `O=C1OCCC1Sc1ncnc2sc3c(c12)CCC3` (centres undefined), for which the cell count in assay [1] stood at 755. Besides, the inhibition is -6.2% (inactive) in assay [1], -9.4% (inactive) in assay [3], 9.45% (inactive) in assay [7] and 17% (inactive) in assay [8]. Moreover, the inhibition of aggregation in assay [2] is 4.8% (inactive). In addition, the nuclei count in assay [2] is 84.1%; in assay [3], 111%. Moreover, the fluorescence slope in assay [4] is -0.412 (inactive). The NADPH fluorescence slope in assay [5] is 4.3e-06 (inactive). Besides, the slope in assay [6] was 0.00667 (inactive).

For `Cn1cnc2c(N3CCCCC3)nccc21`, in assay [1], the cell count worked out at 720. Also, the inhibition in assay [1] was -31% (inactive); in assay [3], -88.5% (inactive); in assay [7], 7.97% (inactive); in assay [8], 22.8% (inactive). Moreover, the inhibition of aggregation in assay [2] is 0.5% (inactive). Further, the nuclei count in assay [2] is 97.8%; in assay [3], 122%. Besides, in assay [4], the fluorescence slope was -0.417 (inactive). Further, the NADPH fluorescence slope in assay [5] is -0.000121 (inactive). In assay [6], the slope is 0.00681 (inactive).

Turning to `CC(NS(=O)(=O)c1ccc(OCC(=O)N2CCOCC2)c(Cl)c1)c1ccccc1` (centres undefined), the cell count in assay [1] is 338. The inhibition in assay [1] is -6.5% (inactive); in assay [3] it was -51.1% (inactive); in assay [7], 18.7% (inactive); in assay [8], 12.4% (inactive). Also, in assay [2], the inhibition of aggregation was 0.2% (inactive). The nuclei count in assay [2] turned out to be 104%; in assay [3] it was 76.7%. For the same compound, the fluorescence slope in assay [4] is -0.409 (inactive). In assay [5], the NADPH fluorescence slope is -3.1e-05 (inactive). Further, the slope in assay [6] was 0.00508 (inactive).
